Out of some 390,000 compounds screened, about 17,000 (4.4%) were called active. About 8% were inconclusive and are not listed. The call rests on the fitted dose curve; in most records, active means well fitted inhibition curve with a large enough effect; inconclusive means small, poorly fitted or top-dose-only effect; inactive means no such curve, though single readings can be large or run the other way. What follows is part of a selection rich in actives, with near analogues and random picks from the rest.
On the % scale 0 is the no-effect control and ±100 the full control effect; potency means the concentration at half of the fitted maximal effect.

This test deals with Lysine-specific demethylase 4A (Homo sapiens) (UniProt O75164). Briefly: qHTS Assay for Inhibitors of JMJD2A-Tudor Domain. Further: nearly all actives have a fitted effect of over 50% in size. The conditions noted are these: AlphaScreen JMJD2A-Tudor / H3K4me3 peptide binding; series mostly up to 114 µM; activity change, negative = inhibition: at the top concentration. (In general: qHTS replaces the single test concentration by a dilution series.)
Sequence of Lysine-specific demethylase 4A (Homo sapiens) (O75164 whole entry, looked up, the tested form may be a part): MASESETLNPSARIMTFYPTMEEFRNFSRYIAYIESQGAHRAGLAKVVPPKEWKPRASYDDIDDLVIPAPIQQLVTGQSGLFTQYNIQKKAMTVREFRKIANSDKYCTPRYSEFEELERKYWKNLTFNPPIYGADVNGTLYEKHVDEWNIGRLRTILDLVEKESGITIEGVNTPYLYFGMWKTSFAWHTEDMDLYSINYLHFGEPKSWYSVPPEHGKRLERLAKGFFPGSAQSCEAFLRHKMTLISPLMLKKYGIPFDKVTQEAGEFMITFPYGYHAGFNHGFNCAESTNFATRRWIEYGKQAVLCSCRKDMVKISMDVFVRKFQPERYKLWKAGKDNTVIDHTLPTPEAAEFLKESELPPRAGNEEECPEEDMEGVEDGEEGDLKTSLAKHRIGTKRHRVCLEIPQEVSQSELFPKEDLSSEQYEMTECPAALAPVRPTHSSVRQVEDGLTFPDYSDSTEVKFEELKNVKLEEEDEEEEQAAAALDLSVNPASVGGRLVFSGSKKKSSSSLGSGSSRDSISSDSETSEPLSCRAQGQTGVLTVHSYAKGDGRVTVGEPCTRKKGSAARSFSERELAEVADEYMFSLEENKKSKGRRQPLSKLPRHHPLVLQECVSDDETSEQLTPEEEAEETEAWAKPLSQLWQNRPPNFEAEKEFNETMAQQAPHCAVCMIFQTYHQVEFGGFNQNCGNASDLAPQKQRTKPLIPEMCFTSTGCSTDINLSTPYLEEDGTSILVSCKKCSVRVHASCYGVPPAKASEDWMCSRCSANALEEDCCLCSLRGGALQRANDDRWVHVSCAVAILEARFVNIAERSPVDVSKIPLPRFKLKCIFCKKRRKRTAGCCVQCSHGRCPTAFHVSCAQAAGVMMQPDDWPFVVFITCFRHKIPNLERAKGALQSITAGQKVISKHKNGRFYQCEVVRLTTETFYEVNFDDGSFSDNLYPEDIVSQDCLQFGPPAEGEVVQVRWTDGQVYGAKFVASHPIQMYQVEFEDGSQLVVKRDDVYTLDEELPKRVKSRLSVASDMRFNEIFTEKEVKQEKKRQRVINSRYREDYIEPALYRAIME
Consider `O=c1c2cccnc2n(Cc2cccc(F)c2)c(=O)n1Cc1ccccc1Cl`, for which the “activity change, negative = inhibition” value is 7.27% (inactive).
The same measure, in the same setting: next, `CNC(=O)CN1C(=O)c2cccnc2Sc2ccccc21`: -12.7% (inactive).
`CN1CCN(CCCCOc2cccc3ccccc23)CC1`: the “activity change, negative = inhibition” value was -30.3% (inactive).
As for `Cc1ccc2[nH]c(=O)c(-c3nc4c(C)cccn4c3NCc3ccco3)cc2c1`, the “activity change, negative = inhibition” value was -23.3% [at 11.4 µM] (inactive).
For `CC(C)S(=O)(=O)c1oc(-c2ccc(F)cc2)nc1S(=O)(=O)c1ccc(F)cc1`, the “activity change, negative = inhibition” value is -11.1% (inactive).
Same read-out and setting: then `CCOc1cccc(/C(O)=C2/C(=O)C(=O)N(CCOC)C2c2ccncc2)c1` (stereo not drawn), with -15.7% (inactive); and `COc1cc(NC(=O)CCn2nc(C)cc2C)cc(OC)c1OC`, with -5% (inactive); and `CCOc1ccc(/C=C2\SC(=S)N(NC(=O)c3ccncc3)C2=O)cc1OC`, with -24.7% (inactive).
As to `COc1cccc(-c2n[nH]c3c2C(c2cccc(O)c2)N(C)C3=O)c1` (stereo not drawn), the “activity change, negative = inhibition” value is -29.2% (inactive).
On the same count and under the same terms, then `COc1ccc(C(=O)N/N=C(\C)CC(=O)Nc2ccc(Cl)cn2)cc1`, with -13.5% (inactive).
For the compound `Cc1ccccc1NC(=O)Cn1cc(C(=O)c2cccs2)c2ccccc21`, the “activity change, negative = inhibition” value is 9.97% (inactive).
`COc1ccc(-c2nc3sc(CCNS(=O)(=O)c4ccc(F)c(C)c4)c(C)n3n2)cc1`: the “activity change, negative = inhibition” value is -9.42% (inactive).
As for `CC(C)CCN(C(=O)Nc1ccc(Cl)c(Cl)c1)C(C)c1cccs1` (stereo not drawn), the “activity change, negative = inhibition” value is -10.7% (inactive).
On the same count and under the same terms, then `CCOC(=O)c1cccc(NC(=O)C(Cc2ccccc2)NS(=O)(=O)c2cccc3nsnc23)c1` (stereo not drawn), with -25.7% (inactive); and `CCOc1cc2[nH]c(=S)n(CCN3CCCCC3C)c(=O)c2cc1OCC` (stereo not drawn), with 0% (inactive).
Still for that read-out and setting: next, `O=C(Cn1cncn1)N/N=C/c1c2ccccc2cc2ccccc12`: 5.2% (inactive).
Regarding `CCn1c(COc2c(C)cccc2C)nnc1SCc1nc2ccccc2c(=O)[nH]1`, the Potency result was “inactive”.
As for `COCCCNC(NC(=O)c1ccc(C)cc1)C(Cl)(Cl)Cl` (stereo not drawn), the “activity change, negative = inhibition” value was 0% (inactive).
The same measure, in the same setting: next, `CC(=O)N1CCCc2ccc(NS(=O)(=O)c3ccc(F)cc3F)cc21`: -0.993% (inactive); `Cc1nc(NC(=O)CN(C)S(=O)(=O)c2ccc(Cl)cc2)sc1C`: -30.8% (inactive).
For the compound `CC(=O)Nc1ccc(NC(=O)CS(=O)(=O)c2cn(CC(=O)N3CCCCC3)c3ccccc23)cc1`, the “activity change, negative = inhibition” value was -3.42% (inactive).
`CCc1nc(-c2cc(S(=O)(=O)N3CCN(c4ccc(OC)cc4)CC3)ccc2OC)no1`: the Potency was 79.4 µM (active).
On to `Cc1cccc(NC(=O)Cn2c(C(F)(F)F)nc3ccccc32)c1C`, for which the “activity change, negative = inhibition” value was -12.8% (inactive).
The same measure, in the same setting: then `CCCCCCSc1ccc([C@@H]2[C@H]3C(=O)N(CC)C(=O)[C@H]3[C@]3(C(=O)OC)CCCCN23)cc1`, with -7.64% (inactive); and `O=C(Nc1ccc(S(=O)(=O)N2CCC(c3nc4ccccc4s3)CC2)cc1)c1ccccc1F`, with 1.99% (inactive).
On to `COc1ccc(CN2C(=O)C(NC(=O)c3cccc(C)c3)(C(F)(F)F)N=C2c2ccccc2)cc1` (stereo not drawn), for which the “activity change, negative = inhibition” value is -25% (inactive).
Regarding `CN(C(=O)c1ccc2c(c1)N(Cc1cccc(Cl)c1)C(=O)c1ccccc1S2=O)C1CCCCC1` (stereo not drawn), the “activity change, negative = inhibition” value is -29.2% (inactive).
In the case of `CCOc1ccccc1N1C(=O)CC(Sc2nccc(C)n2)C1=O` (stereo not drawn), the “activity change, negative = inhibition” value is 10.5% (inactive).
On the same count and under the same terms, then `COc1ccc(Cc2nnc(SC)[nH]c2=O)cc1`, with -2.11% (inactive).
Still for that read-out and setting: next, `COC(=O)c1ccccc1SC1CC(=O)N(c2cccc(C)c2)C1=O` (stereo not drawn): -8.39% (inactive); `CCOC(=O)c1ccccc1NC(=O)c1nn(-c2ccc(OC)c(Cl)c2)c(=O)c2c1c1ccccc1n2C`: 0% (inactive).
The same measure, in the same setting: next, `COC(=O)c1cnn(-c2ccc(C(=O)Nc3ccc(OC(F)(F)F)cc3)cc2)c1N`: -18% (inactive).
In the case of `CCn1c2ccccc2c2cc(NC(=O)COc3ccc(C)cc3C)ccc21`, the “activity change, negative = inhibition” value is -4.5% (inactive).
Take `CCN(CC)C(=O)CCC(=O)Nc1ccc(C(=O)OC)cc1`: the “activity change, negative = inhibition” value is -13.2% (inactive).
As for `CSc1nc(C)cc(SC(C(C)=O)C(=O)Nc2ccccc2)n1` (stereo not drawn), the Potency was 56.2 µM (active).
Still for that read-out and setting: next, `COc1cc(C2c3c(oc4ccccc4c3=O)C(=O)N2c2nc(C)c(C)s2)ccc1O` (stereo not drawn): “inactive”.
In the case of `CCc1ccccc1NC(=O)Cn1c(=O)n(-c2cccc(C)c2)c(=O)c2c1c1cc(OC)ccc1n2C`, the “activity change, negative = inhibition” value was 7.93% (inactive).
Regarding `CCCc1cc(=S)n2c([nH]c3ccccc32)c1C#N`, the Potency was 25.1 µM (active).
For the compound `COc1ccc(NC(=O)C(c2ccccc2)N2Cc3ccccc3C2=O)cc1` (stereo not drawn), the “activity change, negative = inhibition” value is -26% (inactive).
In the case of `CCN(C(=O)CN1CCN(Cc2ccccc2)CC1)c1c(N)n(Cc2ccccc2)c(=O)[nH]c1=O`, the Potency is 12.6 µM (active).
The same measure, in the same setting: next, `Cc1ccc2cccc(O)c2[n+]1[O-]`: 10 µM (active).
On the same count and under the same terms, next, `COc1ccccc1-n1c(=S)[nH]c2c(sc(=S)n2-c2ccc(C)cc2C)c1=O`: 50.1 µM (active).
For `Cc1ccc(Nc2nc3ccccc3nc2-n2nc(C)cc2C)c(Cl)c1`, the “activity change, negative = inhibition” value is 51% (inactive).
Same read-out and setting: then `Cn1c(SCC(=O)N2CCCC2)nnc1-c1ccc2c(c1)OCO2`, with -0.758% (inactive).
For `COc1cc(/C=C2/C(=O)NN(c3cccc(Cl)c3)C2=O)cc(Br)c1O`, the Potency is 44.7 µM (active).
`CN(C)c1ccc(C(=O)NCC(=O)OC(C(=O)Nc2cc(C(F)(F)F)ccc2Cl)c2ccccc2)cc1` (stereo not drawn): the “activity change, negative = inhibition” value was -27.4% (inactive).
On to `Cc1ccc(NC(=O)NC(=O)N(C2CCCCC2)S(=O)(=O)c2ccccc2)cc1`, for which the Potency is 70.8 µM (active).
Take `Cc1cc(C)c(S(=O)(=O)N2CCOCC2)cc1C`: the Potency was 11.2 µM (active).

Source of the values: PubChem BioAssay AID504339 (National Center for Advancing Translational Sciences (NCATS), 2011).
